A selection follows.
aSyn 5UTR act: Activators via SNCA 5'UTR binding, MLPCN. alpha-synuclein 5'UTR reporter, activators screen. activity score, % (tested at 7.5 µM), hits read low. 7.1% of 300,000 active; in the data active means activity score below about -60%
Of the large screens only hits and unclear results are named; the others gave an inactive call.

CCOC(=O)CCSc1nc(C)c2cc(OC)ccc2n1	aSyn 5UTR act -123
C=CCOc1c(OC)cc(/C=N/Nc2cccc(C(=O)O)c2)c(Br)c1Br	aSyn 5UTR act -176.5
CCc1ccc(NC(=O)c2ccccc2SC)cc1	aSyn 5UTR act -177
O=C(Nc1ccc2ccccc2n1)c1ccccc1Cl	aSyn 5UTR act -71
CCOc1cccc(OCCn2cnc3ccccc3c2=O)c1	aSyn 5UTR act -79
Oc1ccc(Nc2nc(-c3ccc(O)cc3)cs2)cc1	aSyn 5UTR act -218.9
Cc1ccsc1/C=C1\CCc2ccccc2C1=O	aSyn 5UTR act -165.4
COc1cc(-c2cc(=O)c3c(O)c(OC)c(OC)c(O)c3o2)ccc1O	none
COc1ccc(-c2c(C)nn(-c3ccccc3)c2N)cc1	aSyn 5UTR act -110
COC(=O)/C(=C\C(=O)c1ccccc1)Nc1ccc(OC)cc1	aSyn 5UTR act -93.0
CC(=O)c1ccc(NC(=S)NC(=O)/C=C/c2ccccc2)cc1	aSyn 5UTR act -103.6
CC/C(=N\NC(=O)c1ccc(N(C)C)cc1)c1ccccc1	aSyn 5UTR act -72
COc1ccc(-c2nn(-c3ccccc3)cc2/C=N/NC(=O)c2cccc(S(=O)(=O)Nc3ccccc3Cl)c2)cc1	aSyn 5UTR act -77
Cc1ccc(C2/C(=C(/O)c3cnn(-c4ccccc4)c3C)C(=O)C(=O)N2CCCN2CCOCC2)o1 (stereo not given)	aSyn 5UTR act -111
COc1cc(OC)c(C(=O)Nc2cccc(C(C)=O)c2)cc1OC	aSyn 5UTR act -78
O=C(NCc1csc(-c2ccccc2)n1)c1cc(F)cc2c1OCOC2	aSyn 5UTR act -113.1
CC(=O)Nc1ccc2nc(C3CC3)n(Cc3ccc(Cl)cc3)c(=O)c2c1	aSyn 5UTR act -165.2
C[C@H]1COC2=C1C(=O)C(=O)c1c2ccc2c1CCCC2(C)C	none
O=C(NC(=S)Nc1ccccn1)c1ccco1	aSyn 5UTR act -172.9
O=C(Nc1ccccc1)c1cccc(N2CCCC2=O)c1	aSyn 5UTR act -116.7
COc1ccc(NC(=S)Nc2ccc(C)c(Cl)c2)cc1OC	aSyn 5UTR act -62
CC(=O)c1sc(N/N=C\c2ccc(N(C)C)cc2)nc1C	aSyn 5UTR act -135
CCCCNC(=O)c1cc2ccccc2s1	aSyn 5UTR act -108
Cc1ccc(O)c(NC(=O)CSc2ccc(Cl)cc2)c1	aSyn 5UTR act -177
COc1ccc(/C=C/c2ccc3ccccc3[n+]2C)cc1OC	aSyn 5UTR act -123.9
O=C(CCc1ccccc1)Nc1cccnc1Cl	aSyn 5UTR act -64
Cc1ccc(C(=O)/C=C/Nc2ccc([N+](=O)[O-])cc2Br)cc1	aSyn 5UTR act -124
C/C(=N\Nc1ccc([N+](=O)[O-])cc1)c1ccc(N)cc1	aSyn 5UTR act -101.1
COc1ccccc1N(Cc1ccccc1)S(=O)(=O)c1cccc(C(=O)Nc2ccc(C(C)=O)cc2)c1	aSyn 5UTR act -88
O=c1c2c3c(sc2nc2n1CCCCC2)C(O)CCC3 (stereo not given)	aSyn 5UTR act -85
Oc1c(C2=NCCNC(C(F)(F)F)=C2)ccc2ccccc12	aSyn 5UTR act -193
COCCn1c(COc2ccc(OC)cc2)nc2ccccc21	aSyn 5UTR act -82
NC(=NCCc1ccccc1)NC(=O)c1cc(Cl)ccc1O	aSyn 5UTR act -108
COc1ccc2nc(NC(=O)CSc3nnnn3C)sc2c1	aSyn 5UTR act -122
Cc1cc(C(=O)Nc2sc3c(c2C#N)CCC(C)C3)cs1 (stereo not given)	aSyn 5UTR act -103
CCOc1cc(CNc2ccccc2)cc(Br)c1OCC(=O)NC(C)(C)C	none
Cc1cccc(-n2ncc3c(NCc4ccccc4)ncnc32)c1	aSyn 5UTR act -140
N#CCc1nc(CSc2nc3ccccc3o2)cs1	aSyn 5UTR act -134
c1ccc(Sc2cccc3ccccc23)c(CNC2=NCCN2)c1	none
CCC1CSC(Nc2ccc(C(=O)/C=C/c3ccc(Oc4ccccc4)cc3)cc2)=N1 (stereo not given)	aSyn 5UTR act -88
COc1ccccc1NC(=O)c1cc2ccccc2o/c1=N\O	aSyn 5UTR act -129.4
COc1ccc(OC)c(N/C=C/C(=O)c2ccccc2)c1	none
CCOc1ccc2nc(SCC(=O)c3cccs3)sc2c1	aSyn 5UTR act -122
Cc1c(C)n(CCc2ccccc2)c2ncnc(NCCO)c12	aSyn 5UTR act -146
O=C(c1ccc(-n2cccn2)cc1)N1CCc2ccccc2C1	aSyn 5UTR act -63
CC(C)c1ccc(C(=O)NN2C(=O)C3CCCCC3C2=O)cc1 (stereo not given)	aSyn 5UTR act -84.9
COc1ccc(/C=N/Nc2cc(C)nc3c(C)cccc23)cc1	aSyn 5UTR act -81
Cc1ccc(NC(=O)Nc2nnc(-c3ccccc3F)s2)cc1	aSyn 5UTR act -85
O=C1C=CCC(/C=C/c2ccccc2)O1 (stereo not given)	aSyn 5UTR act -104
COC(=O)c1ccccc1SC(CC(=O)c1ccccc1)c1ccc(F)cc1 (stereo not given)	aSyn 5UTR act -68
COc1ccccc1/C=C/C(=O)Nc1ccc2c(c1)CCC2	aSyn 5UTR act -151.0
Cn1cc(Cl)cc(C(=O)Nc2ccccc2)c1=O	aSyn 5UTR act -133
COc1ccc2cnn(-c3ccc(C)cc3)c(=O)c2c1OC	aSyn 5UTR act -115.2
O=C(Nc1ccc2nc3n(c(=O)c2c1)CCCC3)c1cccc([N+](=O)[O-])c1	aSyn 5UTR act -103
COc1cccc(NC(=S)N/N=C2\CC3CCC2(C)C3(C)C)c1 (stereo not given)	aSyn 5UTR act -78
N#Cc1c(NC(=O)CSc2ncn[nH]2)sc2c1CCCCC2	none
Cc1ccc(/C=C2\SC(=S)N(CCCC(=O)NC3CCCC3)C2=O)cc1	none
CCNc1ccc(Br)cc(C(=O)/C=C/c2c(Cl)cccc2Cl)c1=O	aSyn 5UTR act -133.0
Cc1noc(C(=O)Nc2ccc3c(c2)OCO3)c1Cl	aSyn 5UTR act -205
COc1ccccc1NC(=O)C(=O)N/N=C/c1cccs1	aSyn 5UTR act -147
Cn1c(N)c(C(=O)Nc2cccc(Cl)c2)c(=O)n(C)c1=O	aSyn 5UTR act -76.3
O=C1/C(=C/c2ccccn2)SC(=S)N1CCc1ccccc1	aSyn 5UTR act -159
c1ccc(-c2nc(-c3nccc4ccccc34)oc2-c2ccccc2)cc1	aSyn 5UTR act -82
COC(=O)/C(=C1/Oc2ccc(C)cc2S1)C(F)(F)F	aSyn 5UTR act -152
Cn1c(CCNC(=O)c2ccco2)nc2cc(NC(=O)c3ccccc3)ccc21	aSyn 5UTR act -91
Cc1nn(-c2ccc(N3CCCCC3)nn2)c(C)c1CCC(=O)Nc1ccc(F)c(F)c1	aSyn 5UTR act -66
Cc1ccc(-c2nnc(N(C)C(=O)c3cccnc3)s2)cc1	aSyn 5UTR act -76
O=C(Nc1ccc2c(c1)OCO2)c1cccs1	aSyn 5UTR act -176
Cc1ccc(NC(=O)Nc2cnccn2)cc1	aSyn 5UTR act -118
O=[N+]([O-])c1ccccc1OCc1nc(-c2cccs2)no1	aSyn 5UTR act -114
O=C(Nc1nc2ccccc2s1)Nc1ccc([N+](=O)[O-])cc1Cl	aSyn 5UTR act -99
COc1cccc(C(=O)O/N=C(\N)c2ccc([N+](=O)[O-])cc2)c1OC	aSyn 5UTR act -208
NC(=S)NC(=O)/C=C/c1ccccc1	aSyn 5UTR act -111.0
COC(=O)c1cccc(NC(=O)Nc2ccc(Cl)c(Cl)c2)c1	aSyn 5UTR act -134.1
O=C(/C=C/c1ccccc1Cl)Nn1cnc2ccccc2c1=O	aSyn 5UTR act -137
O=C(/C(=C(\[O-])c1ccccc1)[n+]1ccc2ccccc2c1)c1ccc(Cl)cc1	aSyn 5UTR act -63
OCCCNc1c2ccccc2nc2ccccc12	aSyn 5UTR act -155
CC(=O)Nc1ccc(N=C(C2=C(O)c3ccccc3C2=O)c2ccccc2)cc1	aSyn 5UTR act -63.7
Cc1cccc(OCc2nc(-c3nonc3N)no2)c1C	aSyn 5UTR act -144
C=CCOc1ccc(C(=O)Nc2ccc(OCC)cc2)cc1	aSyn 5UTR act -70
S=C(Nc1ccccc1)Nc1nccs1	aSyn 5UTR act -177
O=C(COc1ccccc1)n1nc(-c2ccc(Cl)cc2)nc1NCc1ccco1	aSyn 5UTR act -132

Screens: PubChem, Broad Institute
